Inconclusive results are not listed. The source made the active and inactive calls. Calls come from the whole dose curve; as a rule, active = well fitted curve in the direction sought with a large enough effect; inconclusive = small, poorly fitted or top-dose-only effect, or another doubt; inactive = no such curve, though single readings can be large; an effect the other way counts as inactive or inconclusive.
Legend:
[1] = Cell Viability - LYMP2-009 (AID 968); conditions: LYMP2-009 lymphoblastoid cell viability; series mostly up to 92.2 µM; note: nearly all actives have a fitted effect of over 55% in size; note: potency is the fitted concentration of half-maximal effect
[2] = Cell Viability - LYMP2-011 (AID 969); conditions: LYMP2-011 lymphoblastoid cells viability; series mostly up to 92.2 µM; note: nearly all actives have a fitted effect of over 60% in size; note: potency is the fitted concentration of half-maximal effect
Outline: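 Cytotoxicity qHTS with ATP content as read-out: lymphoblastoid cells (2500/well) exposed to compound for 24 h at 37 C, then luciferase luminescence measured. Concentration-response data fitted with the standard Hill equation to give AC50.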

[3] = Cell Viability - LYMP2-013 (AID 970); conditions: LYMP2-013 lymphoblastoid cells viability; series mostly up to 92.2 µM; note: nearly all actives have a fitted effect of over 55% in size; note: potency is the fitted concentration of half-maximal effect
Outline: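 qHTS cytotoxicity: ATP-dependent luminescence (CellTiter-Glo, 30 min room temperature) read after 24 h compound exposure at 37 C of 2500 LYMP2-013 lymphoblastoid cells per well. Concentration-response fitted with Hill equation to give AC50.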

[4] = Cell Viability - LYMP2-015 (AID 971); conditions: LYMP2-015 lymphoblastoid cell viability; series mostly up to 92.2 µM; note: nearly all actives have a fitted effect of over 55% in size; note: potency is the fitted concentration of half-maximal effect
Outline: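 Cytotoxicity readout: decrease in intracellular ATP (CellTiter-Glo luminescence) in 2500 LYMP2-015 lymphoblastoid cells/well after 24 h compound exposure at 37 C. Concentration-response data fitted with the standard Hill equation to give AC50.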

[5] = Cell Viability - LYMP2-017 (AID 972); conditions: LYMP2-017 lymphoblastoid cell viability; series mostly up to 92.2 µM; note: nearly all actives have a fitted effect of over 55% in size; note: potency is the fitted concentration of half-maximal effect
Outline: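 CellTiter-Glo luminescence (cellular ATP, 30 min RT) measured cytotoxicity after 24 hr compound treatment at 37 C. Cells were a human lymphoblastoid line, LYMP2-017, plated at 2500/well and incubated 5 hr first; concentration-response fitted with Hill equation for AC50.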

[6] = Cell Viability - LYMP2-019 (AID 973); conditions: LYMP2-019 lymphoblastoid cell line viability; series mostly up to 92.2 µM; note: nearly all actives have a fitted effect of over 55% in size; note: potency is the fitted concentration of half-maximal effect
Outline: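 AC50 values come from Hill-equation fits of luminescent intracellular ATP (CellTiter-Glo, 30 min, room temperature) following 24 h compound exposure at 37 C. Cells: LYMP2-019 lymphoblastoid line, 2500 per well, in complete culture medium.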

[7] = Cell Viability - LYMP2-021 (AID 974); conditions: LYMP2-021 lymphoblastoid cells viability; series mostly up to 92.2 µM; note: nearly all actives have a fitted effect of over 55% in size; note: potency is the fitted concentration of half-maximal effect
Outline: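 AC50 values come from Hill-equation fits to CellTiter-Glo luminescence (ATP content), read after 24 hour compound exposure at 37 C of 2500 LYMP2-021 lymphoblastoid cells/well; tetraoctylammonium bromide as positive control.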

[8] = Cell Viability - LYMP2-023 (AID 975); conditions: LYMP2-023 lymphoblastoid cell viability; series mostly up to 92.2 µM; note: nearly all actives have a fitted effect of over 55% in size; note: potency is the fitted concentration of half-maximal effect
Outline: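 Intracellular ATP, read by CellTiter-Glo luminescence, reports viability after 24 hr compound exposure at 37 C. 2500 lymphoblastoid cells/well (LYMP2-023) seeded 5 hr beforehand; Hill fits give AC50; positive control tetraoctylammonium bromide.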

[9] = Cell Viability - LYMP2-025 (AID 976); conditions: LYMP2-025 lymphoblastoid cell viability; series mostly up to 92.2 µM
Outline: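 Cytotoxicity read as loss of intracellular ATP (luciferase luminescence) after 24 h compound treatment at 37 C. Uses LYMP2-025 lymphoblastoid cells in 1536-well format; Hill-equation modelling gives AC50; tetraoctylammonium bromide as positive control.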

[10] = Cell Viability - LYMP2-002 (AID 977); conditions: LYMP2-002 lymphoblastoid cell viability, qHTS; series mostly up to 92.2 µM; note: potency is the fitted concentration of half-maximal effect
Outline: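 Human lymphoblastoid cells (2500/well) in complete medium were preincubated 5 hr at 37 C, then exposed to compounds for 24 hr at 37 C. Intracellular ATP was read by CellTiter-Glo luminescence; AC50 came from Hill-equation concentration-response fits.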

[11] = Cell Viability - LYMP2-007 (AID 979); conditions: LYMP2-007 lymphoblastoid cell viability; series mostly up to 92.2 µM;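 note: cells exposed to compound for 24 h before reading; nearly all actives have a fitted effect of over 60% in size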; note: potency is the fitted concentration of half-maximal effect
Outline: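 AC50 values come from Hill-equation fits of luminescent intracellular ATP (CellTiter-Glo, 30 min, room temperature) following 24 h compound exposure at 37 C. Cells: LYMP2-007 lymphoblastoid line, 2500 per well, in complete culture medium.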

[12] = Cell Viability - LYMP2-008 (AID 980); conditions: LYMP2-008 lymphoblastoid cell viability, qHTS; series mostly up to 92.2 µM; note: nearly all actives have a fitted effect of over 60% in size; note: potency is the fitted concentration of half-maximal effect
Outline: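 Cytotoxicity determined from ATP-dependent luciferase luminescence (CellTiter-Glo) following 24 h compound exposure of human lymphoblastoid LYMP2-008 cells at 37 C. Concentration-response data fitted to the Hill equation to give AC50.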

[13] = Cell Viability - LYMP2-010 (AID 981); conditions: LYMP2-010 lymphoblastoid cell viability, qHTS; series mostly up to 92.2 µM; note: nearly all actives have a fitted effect of over 55% in size; note: potency is the fitted concentration of half-maximal effect
Outline: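 CellTiter-Glo ATP luminescence measured cytotoxicity after 24 h compound exposure at 37 C. LYMP2-010 cells were seeded at 2500/well, with tetraoctylammonium bromide as control; concentration-response curves gave AC50 values by the Hill equation.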

[14] = Cell Viability - LYMP2-012 (AID 982); conditions: LYMP2-012 lymphoblastoid cell viability qHTS; series mostly up to 92.2 µM; note: potency is the fitted concentration of half-maximal effect
[15] = Cell Viability - LYMP2-014 (AID 983); conditions: LYMP2-014 lymphoblastoid cells, viability qHTS; series mostly up to 92.2 µM; note: nearly all actives have a fitted effect of over 50% in size; note: potency is the fitted concentration of half-maximal effect
Outline: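 Intracellular ATP loss, read by luciferase luminescence, measures acute cytotoxicity after 24 h compound exposure of lymphoblastoid LYMP2-014 cells (2500/well, 37 C). Concentration-response data fitted to the Hill equation for AC50.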

[16] = Cell Viability - LYMP2-016 (AID 984); conditions: LYMP2-016 lymphoblastoid cell viability, qHTS; series mostly up to 92.2 µM; note: nearly all actives have a fitted effect of over 55% in size; note: potency is the fitted concentration of half-maximal effect
Outline: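 Human lymphoblastoid LYMP2-016 cells, 2500 per well, treated with compounds for 24 h at 37 C. Viability read as intracellular ATP by CellTiter-Glo luminescence after 30 min at room temperature; AC50 from Hill fits of concentration-response.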

[17] = Cell Viability - LYMP2-018 (AID 985); conditions: LYMP2-018 lymphoblastoid cells, viability (qHTS); series mostly up to 92.2 µM; note: nearly all actives have a fitted effect of over 50% in size; note: potency is the fitted concentration of half-maximal effect
Outline: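 Viability read as CellTiter-Glo luminescence (cellular ATP) after 24 hr compound exposure at 37 C of 2500 LYMP2-018 lymphoblastoid cells/well, pre-plated 5 hr. Hill-equation modelling gave AC50.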

[18] = Cell Viability - LYMP2-020 (AID 986); conditions: series mostly up to 92.2 µM; note: nearly all actives have a fitted effect of over 55% in size; note: potency is the fitted concentration of half-maximal effect
Outline: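 Cytotoxicity in qHTS format: luminescent ATP readout from CellTiter-Glo after 24 h compound exposure at 37 C in complete medium. LYMP2-020 lymphoblastoid cells were seeded at 2500/well; concentration-response data fitted to the Hill equation for AC50.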

[19] = Cell Viability - LYMP2-022 (AID 987); conditions: LYMP2-022 lymphoblastoid cell viability; series mostly up to 92.2 µM; note: nearly all actives have a fitted effect of over 55% in size; note: potency is the fitted concentration of half-maximal effect
Outline: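 Cytotoxicity read as decreased cellular ATP (CellTiter-Glo luminescence, 30 min room temperature) after 24 hours compound exposure of 2500 lymphoblastoid LYMP2-022 cells/well at 37 C. Concentration-response data fitted with standard Hill equation for AC50.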

[20] = Cell Viability - LYMP2-005 (AID 967); conditions: LYMP2-005 lymphoblastoid cell viability; series mostly up to 92.2 µM
Outline: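 Human lymphoblastoid LYMP2-005 cells, 2,500 per well in complete medium, rested 5 h at 37C then compound-treated 24 h at 37C. Intracellular ATP read by CellTiter-Glo luminescence after 30 min at room temperature; AC50 from Hill-equation fits of concentration-response data.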

Measured: Potency

CC(=O)O[C@]1(C(C)=O)CC[C@H]2[C@@H]3C=C(Cl)C4=CC(=O)[C@@H]5C[C@@H]5[C@]4(C)[C@H]3CC[C@@]21C
not listed: [20]
inactive: all other assays above

CC(=O)c1ccc(S(=O)(=O)NC(=O)NC2CCCCC2)cc1
inactive: all assays above

O=c1cc(-c2ccc(O)cc2)oc2cc(O)cc(O)c12
inactive: [20] | [6] | [15]

CN(C)CCC(c1ccccc1)c1ccccn1 (stereo unspecified)
inactive: all assays above

CCCNC(=O)NS(=O)(=O)c1ccc(Cl)cc1
inactive: all assays above

O=c1[nH]cnc2c1ncn2[C@H]1CC[C@@H](CO)O1
inactive: all assays above

CC1=C(/C=C/C(C)=C/C=C/C(C)=C/C(=O)Nc2ccc(O)cc2)C(C)(C)CCC1
active: [2] 63.1 µM | [3] 50.1 µM | [5] 50.1 µM | [6] 50.1 µM | [7] 50.1 µM | [8] 50.1 µM | [11] 39.8 µM | [12] 50.1 µM | [13] 50.1 µM | [14] 39.8 µM | [15] 50.1 µM | [16] 63.1 µM | [17] 50.1 µM | [18] 50.1 µM | [19] 39.8 µM

CCn1cc(C(=O)O)c(=O)c2ccc(C)nc21
inactive: all assays above

O=C1NC(=O)C(c2ccccc2)(c2ccccc2)N1
inactive: all assays above

O=c1c(-c2ccc(O)cc2)coc2cc(O)ccc12
not listed: [14]
inactive: all other assays above

O=c1c(O)c(-c2ccc(O)cc2)oc2cc(O)cc(O)c12
inactive: all assays above

O=C(O)Cc1cccc2ccccc12
inactive: all assays above

CCCCC1C(=O)N(c2ccccc2)N(c2ccccc2)C1=O
not listed: [5]
inactive: all other assays above

CC/C(=C(\c1ccccc1)c1ccc(OCCN(C)C)cc1)c1ccccc1
active: [1] 50.1 µM | [2] 50.1 µM | [3] 50.1 µM | [5] 50.1 µM | [6] 50.1 µM | [7] 50.1 µM | [8] 50.1 µM | [10] 39.8 µM | [11] 50.1 µM | [12] 50.1 µM | [13] 50.1 µM | [14] 50.1 µM | [15] 50.1 µM | [16] 39.8 µM | [17] 50.1 µM | [18] 50.1 µM | [19] 39.8 µM

O=C(O)c1cc(O)c2c(c1)C(=O)c1cccc(O)c1C2=O
inactive: [20] | [13] | [14] | [15] | [16] | [17] | [18] | [19]
active: [4] 50.1 µM

Reference: PubChem BioAssay (NCATS)
